{"source": "PubChem BioAssay (NCATS)", "key": {"[1]": {"experiment": "Primary qHTS for inhibitors of La Crosse Virus (LACV) - induced cell death in SH-SY5Y cells (AID 1508616);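 further: top concentration of the series differs between compounds; higher means more rescue of cells from virus-induced death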", "procedure,_shortened": "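Screening measures cell viability in LACV-infected SH-SY5Y cultures. Compound was added before virus (0.01 MOI), and ATP was detected by luminescence 6 days later.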"}, "[2]": {"biological_target": "Calcium and integrin-binding protein 1 (Homo sapiens) (UniProt Q99828)", "sequence (Q99828 whole entry, looked up)": "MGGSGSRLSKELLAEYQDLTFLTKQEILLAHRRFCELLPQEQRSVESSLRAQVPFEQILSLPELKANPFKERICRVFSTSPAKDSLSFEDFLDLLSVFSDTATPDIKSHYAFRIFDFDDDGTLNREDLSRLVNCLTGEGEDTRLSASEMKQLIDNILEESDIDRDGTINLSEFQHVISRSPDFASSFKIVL", "experiment": "Primary qHTS for Identification of Calcium Integrin Binding Protein 1 (CIB1) Competitor (AID 1508620); further: top concentration of the series differs between compounds", "procedure,_shortened": "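Fluorescence polarization competition: GST-tagged CIB1 (1 uM final) preincubated with compound 15 min at room temperature, then FITC-labelled alphaIIb peptide (100 nM final) added. After 15 min at room temperature, polarization read at Ex 480/Em 540.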"}, "[3]": {"experiment": "Primary qHTS for small molecule stabilizers of the endoplasmic reticulum resident proteome: Secreted ER Calcium Modulated Protein (SERCaMP) assay (AID 1508630); further: potency means the concentration at half of the fitted maximal effect", "procedure,_shortened": "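The SH-SY5Y reporter protocol was run at 3 concentrations up to 38.3 uM (primary) or 11 concentrations (follow-up): 16 h compound, 100 nM thapsigargin for 4 h, then extracellular luciferase luminescence.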"}, "[4]": {"experiment": "Counterscreen qHTS for small molecule stabilizers of the endoplasmic reticulum resident proteome: GLuc-NoTag assay (AID 1508627); further: series mostly up to about 76 µM", "procedure,_shortened": "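Counterscreen line: SH-SY5Y-GLuc-NoTag. Seed, 5 h; compound, 19 h; thapsigargin 100 nM, 4 h; 37C/5% CO2. Readout: secreted GLuc luminescence, coelenterazine 0.07x final, no lysis.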"}, "[5]": {"experiment": "Confirmatory qHTS for small molecule stabilizers of the endoplasmic reticulum resident proteome: Secreted ER Calcium Modulated Protein (SERCaMP) assay (AID 1508628); further: series mostly up to about 76 µM; nearly all actives have a fitted effect of over 40% in size", "procedure,_shortened": "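GLuc-SERCaMP-expressing SH-SY5Y cells, pretreated 16 h with compound, are challenged with thapsigargin to empty ER calcium stores; after 4 h, coelenterazine is added directly to the medium and luminescence is imaged.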"}, "[6]": {"experiment": "Cell Viability qHTS for small molecule stabilizers of the endoplasmic reticulum resident proteome (AID 1508629);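 further: human SH-SY5Y neuroblastoma cells carrying the GLuc-SERCaMP reporter; compound exposure about 46 h in total before the viability read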", "settings": "cell viability counter-screen, 100 nM thapsigargin for final 4 h"}}, "note": "Results filed as inconclusive are left out. Entries that show only a call come without a potency. Values without a mark were called inactive. Active and inactive are the calls of the source. The call rests on the fitted dose curve; in most records, active means well fitted curve in the direction sought with a large enough effect; inconclusive means small, poorly fitted or top-dose-only effect, or another doubt; inactive means no such curve, though single readings can be large; an effect the other way counts as inactive or inconclusive."}
{"smiles": "CN(C)CCOc1ccccc1Cc1ccccc1", "values": [{"measurement": "Potency", "setting": "[1]", "value": "inactive"}, {"measurement": "Potency", "setting": "[2]", "value": "inactive"}]}
{"smiles": "C[C@H](O)C(=O)Nc1c(I)c(C(=O)NC(CO)CO)c(I)c(C(=O)NC(CO)CO)c1I", "values": [{"measurement": "Potency", "setting": "[1]", "value": "inactive"}, {"measurement": "Potency", "setting": "[2]", "value": "inactive"}]}
{"smiles": "NC(=O)CC[C@@H]1NC(=O)[C@H](Cc2ccccc2)NC(=O)[C@H](Cc2ccc(O)cc2)NC(=O)CCSSC[C@@H](C(=O)N2CCC[C@H]2C(=O)N[C@@H](CCCN=C(N)N)C(=O)NCC(N)=O)NC(=O)[C@H](CC(N)=O)NC1=O", "values": [{"measurement": "Potency", "setting": "[1]", "value": "inactive"}, {"measurement": "Potency", "setting": "[2]", "value": "inactive"}]}
{"smiles": "COc1cc(OC)cc(OC)c1", "values": [{"measurement": "Potency", "setting": "[1]", "value": "inactive"}, {"measurement": "Potency", "setting": "[2]", "value": "inactive"}]}
{"smiles": "COC(=O)C1=C(C)NC(C)=C(C(=O)O[C@@H]2CCCN(Cc3ccccc3)C2)[C@@H]1c1cccc([N+](=O)[O-])c1", "values": [{"measurement": "Potency", "setting": "[1]", "value": "inactive"}, {"measurement": "Potency", "setting": "[2]", "value": "inactive"}]}
{"smiles": "CCN(CC)CCOC(=O)C(c1ccccc1)C1CCCCC1", "note": "(configuration not stated)", "values": [{"measurement": "Potency", "setting": "[1]", "value": "inactive"}, {"measurement": "Potency", "setting": "[2]", "value": "inactive"}]}
{"smiles": "COc1cccc(CCc2ccccc2OCC(CN(C)C)OC(=O)CCC(=O)O)c1", "note": "(configuration not stated)", "values": [{"measurement": "Potency", "setting": "[1]", "value": "inactive"}, {"measurement": "Potency", "setting": "[2]", "value": "inactive"}]}
{"smiles": "C[C@H]1[C@H](NC(=O)/C(=N/OC(C)(C)C(=O)O)c2csc(N)n2)C(=O)N1S(=O)(=O)O", "note": "(stereo in doubt)", "values": [{"measurement": "Potency", "setting": "[1]", "value": "inactive"}, {"measurement": "Potency", "setting": "[2]", "value": "inactive"}]}
{"smiles": "CCOC(=O)COc1ccc2c(C)c(CCN(CC)CC)c(=O)oc2c1Cl", "values": [{"measurement": "Potency", "setting": "[1]", "value": "inactive"}, {"measurement": "Potency", "setting": "[2]", "value": "inactive"}]}
{"smiles": "CCOC(=O)c1cccc(N)c1", "values": [{"measurement": "Potency", "setting": "[1]", "value": "inactive"}, {"measurement": "Potency", "setting": "[2]", "value": "inactive"}]}
{"smiles": "CC(C)(C(=O)c1cccnc1)c1cccnc1", "values": [{"measurement": "Potency", "setting": "[1]", "value": "inactive"}, {"measurement": "Potency", "setting": "[2]", "value": "inactive"}]}
{"smiles": "COc1cc(N)c(Cl)cc1C(=O)NC1CCN(CCCOc2ccc(F)cc2)CC1OC", "note": "(configuration not stated)", "values": [{"measurement": "Potency", "setting": "[1]", "value": "inactive"}, {"measurement": "Potency", "setting": "[2]", "value": "inactive"}]}
{"smiles": "CCN(CCCc1ccccc1)CCCc1ccccc1", "values": [{"measurement": "Potency", "setting": "[1]", "value": "inactive"}, {"measurement": "Potency", "setting": "[2]", "value": "inactive"}]}
{"smiles": "CC[C@@H](CO)NCCN[C@@H](CC)CO", "values": [{"measurement": "Potency", "setting": "[1]", "value": "inactive"}, {"measurement": "Potency", "setting": "[2]", "value": "inactive"}]}
{"smiles": "CCOC(=O)[C@H](CCc1ccccc1)N[C@@H](C)C(=O)N1Cc2ccccc2C[C@H]1C(=O)O", "values": [{"measurement": "Potency", "setting": "[1]", "value": "inactive"}, {"measurement": "Potency", "setting": "[2]", "value": "inactive"}]}
{"smiles": "CC1(C)O[C@@H]2C[C@H]3[C@@H]4CCC5=CC(=O)CC[C@]5(C)[C@@]4(F)[C@@H](O)C[C@]3(C)[C@]2(C(=O)CCl)O1", "values": [{"measurement": "Potency", "setting": "[1]", "value": "inactive"}, {"measurement": "Potency", "setting": "[2]", "value": "inactive"}]}
{"smiles": "CCOC(=O)n1ccn(C)c1=S", "values": [{"measurement": "Potency", "setting": "[1]", "value": "inactive"}, {"measurement": "Potency", "setting": "[2]", "value": "inactive"}, {"measurement": "Potency", "setting": "[3]", "value": "inactive"}]}
{"smiles": "Nc1nc2ncc(CNc3ccc(C(=O)N[C@@H](CCC(=O)O)C(=O)O)cc3)nc2c(=O)[nH]1", "values": [{"measurement": "Potency", "setting": "[1]", "value": "inactive"}, {"measurement": "Potency", "setting": "[2]", "value": "inactive"}, {"measurement": "outcome", "setting": "[4]", "value": "inactive"}, {"measurement": "Potency", "setting": "[5]", "value": "inactive"}, {"measurement": "max response", "setting": "[6]", "value": 22.5, "unit": "%"}]}
{"smiles": "CCN1CCN(c2cc3c(cc2F)c(=O)c(C(=O)O)cn3C2CC2)CC1", "values": [{"measurement": "Potency", "setting": "[1]", "value": "inactive"}, {"measurement": "Potency", "setting": "[2]", "value": "inactive"}, {"measurement": "outcome", "setting": "[4]", "value": "inactive"}, {"measurement": "Potency", "setting": "[5]", "value": "inactive"}, {"measurement": "max response", "setting": "[6]", "value": 21.1, "unit": "%"}, {"measurement": "Potency", "setting": "[3]", "value": "1.12 µM (active)"}]}
{"smiles": "CN1[C@@H]2CC[C@H]1CC(OC(=O)c1c[nH]c3ccccc13)C2", "note": "(some centres not stated)", "values": [{"measurement": "Potency", "setting": "[1]", "value": "inactive"}, {"measurement": "Potency", "setting": "[2]", "value": "inactive"}, {"measurement": "outcome", "setting": "[4]", "value": "inactive"}, {"measurement": "Potency", "setting": "[5]", "value": "inactive"}, {"measurement": "Potency", "setting": "[3]", "value": "35.5 µM (active)"}]}
{"smiles": "CC(=O)OCC(=O)NCCCOc1cccc(CN2CCCCC2)c1", "values": [{"measurement": "Potency", "setting": "[1]", "value": "inactive"}, {"measurement": "Potency", "setting": "[2]", "value": "inactive"}, {"measurement": "Potency", "setting": "[3]", "value": "inactive"}]}
{"smiles": "O=C1OC2(c3ccc(O)cc3Oc3cc(O)ccc32)c2ccccc21", "values": [{"measurement": "Potency", "setting": "[1]", "value": "inactive"}, {"measurement": "Potency", "setting": "[2]", "value": "inactive"}, {"measurement": "Potency", "setting": "[3]", "value": "inactive"}]}
